Screening results (PubChem)
DRD3 antagonist = qHTS of D3 Dopamine Receptor Antagonist: qHTS | D(3) dopamine receptor (Homo sapiens), P35462 | D3R cells, DiscoveRx beta-arrestin luminescence, antagonist mode; active compounds read low | max response, negative = inhibition, % | actives 2.5% (n = 360,000) | AID 652054, 2013; in the data active = max response below about -50%; inconclusive = no clear call, values can overlap the other calls; also: % is scaled to controls: 0 for no effect and ±100 for the full control effect
Target sequence (P35462 whole entry, looked up): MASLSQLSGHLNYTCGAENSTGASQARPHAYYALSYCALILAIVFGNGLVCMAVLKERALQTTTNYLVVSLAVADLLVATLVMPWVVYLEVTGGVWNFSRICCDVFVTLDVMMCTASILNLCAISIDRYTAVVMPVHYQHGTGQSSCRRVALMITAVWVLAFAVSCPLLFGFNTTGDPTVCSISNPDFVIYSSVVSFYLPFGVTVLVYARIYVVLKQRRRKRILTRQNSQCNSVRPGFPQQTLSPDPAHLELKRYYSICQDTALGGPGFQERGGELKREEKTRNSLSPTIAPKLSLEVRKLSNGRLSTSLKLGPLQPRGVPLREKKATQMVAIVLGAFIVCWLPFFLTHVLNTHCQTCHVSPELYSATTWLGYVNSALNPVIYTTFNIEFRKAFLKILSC
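Cells plated overnight at 1500 cells/well, then exposed to library compounds with dopamine controls for 90 minutes at 37 degrees C. DiscoveRx reagent added for 30–60 minutes at room temperature; luminescence read, quantitative HTS format.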
KB-V1 MDR tox = qHTS assay for MDR1-selective chemotherapeutics: Primary screen using the drug-selected MDR subline cells KB-V1. KB-V1 MDR cells viability, CellTiter-Glo, 72 h. Potency, µM (series often up to 46.1 µM), actives largely listed as cytotoxic. actives 3.4% (n = 400,000); also: potency is read from the fitted curve at half-maximal effect; % is scaled to controls: 0 for no effect and ±100 for the full control effect; nearly all actives have a fitted effect of over 60% in size
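Cytotoxicity via CellTiter-Glo luminescence after 72 h compound exposure at 37 degrees C. Cells: drug-selected KB-V1 line, DMEM phenol-red free plus 10% FBS. Compounds tested at multiple concentrations; normalized data fitted to concentration-effect curves.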
SW480 rereplic = A quantitative high throughput screen for small molecules that induce DNA re-replication in SW480 colon adenocarcinoma cells; SW480 DNA re-replication, Hoechst DNA content imaging, 48 h; Potency, µM (highest dose often 46.1 µM), inactives show at the top dose re-replication activation, usual class: activators; actives 1.8% (n = 340,000); AID 624297, 2012; also: potency is read from the fitted curve at half-maximal effect; % of control where 0% means no effect; nearly all actives have a fitted effect of over 55% in size
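First, 250 cells per well were seeded. Next, compound or vehicle (23 nL) was pinned in, plates sat 48 hr at 37 C. Finally Hoechst was added for 40 min before fluorescence scanning.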
DRD3 agonist = qHTS of D3 Dopamine Receptor Agonist: qHTS | D3R DiscoveRx beta-arrestin cells, luminescence, 90 min | actives 0.58% (n = 410,000) | max activation, % | AID 652048, 2013; in the data active = max activation above about 30%; also: 0% is about no effect
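Cells at 1500/well, incubated overnight, then treated with pinned compounds (dopamine as control) for 90 min at 37 degrees C. DiscoveRx reagent added for 30 - 60 minutes at room temperature; luminescence read.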
MCF10A rereplic = A quantitative high throughput screen for small molecules that induce DNA re-replication in MCF 10a normal breast cells. AID 624296, 2012. actives 2.9% (n = 350,000). MCF 10A DNA re-replication, Hoechst nuclear intensity, 48 h. Potency, µM (titrated, usually from 46.1 µM), for the others: at the highest dose activity, positive = re-replication, usual class: activators; also: potency is read from the fitted curve at half-maximal effect; % of control where 0% means no effect; nearly all actives have a fitted effect of over 50% in size
KB-3-1 tox = qHTS assay for MDR1-selective chemotherapeutics: Primary screen using the parental adenocarcinoma cell KB-3-1. Potency, µM (series often up to 46.1 µM), usual class: cytotoxic. actives 1.4% (n = 400,000). KB-3-1 viability, CellTiter-Glo ATP luminescence, 72 h; also: potency is read from the fitted curve at half-maximal effect; % is scaled to controls: 0 for no effect and ±100 for the full control effect; nearly all actives have a fitted effect of over 60% in size
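Luminescent ATP read-out (CellTiter-Glo) measures survival of drug-naive KB-3-1 cells after 72 h compound exposure at 37 °C. Titration series was screened from lowest to highest concentration, with DMSO vehicle plates as background controls.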
The depositor's hits bear a star; i = inactive; u = inconclusive; x = no result given; [ ] = remark or other dose. Hits are enriched below; roughly 8.9% of the tested compounds scored in any of these assays. Unless noted, calls follow the shape of the dose curve; as a rule, active = well fitted curve in the direction sought with a large enough effect; inconclusive = small, poorly fitted or top-dose-only effect, or another doubt; inactive = no such curve, though single readings can be large; an effect the other way counts as inactive or inconclusive.

SMILES	DRD3 antagonist	KB-V1 MDR tox	SW480 rereplic	DRD3 agonist	MCF10A rereplic	KB-3-1 tox
NC(=O)c1cc(S(=O)(=O)NCCCc2ccccc2)cs1	17	i	-5%	5	-1%	i
O=C1Cc2ccccc2C(c2ccc(Br)cc2)N1 (centres undefined)	8	u	u	16	2%	i
Cc1ccc(NC(=O)Cn2nnc(-c3nc(-c4ccncc4)no3)c2N)cc1	x	x	x	2	x	x
CCn1ncc(C2=NOC(C(=O)Nc3ccc(C)cc3)C2)c1C (centres undefined)	19	i	6%	3	8%	i
O=C(NCc1cccnc1)C(=O)NCC(c1ccco1)N1CCN(c2ccc(F)cc2)CC1 (centres undefined)	6	2.6µM*	-106%	2	-2%	u
Cc1nn(-c2ccccc2)c(Cl)c1/C=N/NC(N)=O	-5	2.1µM*	u	4	-21%	u
Cn1c(=O)c2c(-c3ccccc3)n(-c3cc([N+](=O)[O-])ccc3O)cc2n(C)c1=O	-51*	i	x	-7	x	i
COc1ccc(/C=C2\CCc3ccccc3C2=O)cc1Cn1nc(C)cc1C	-79*	18µM*	u	1	u	u
COc1ccc(/C=N/Nc2nc(=O)[nH]nc2C)cc1OC	-15	i	2.9µM*	-15	u	i
COc1ccc(/C=C/C(=O)NC(=S)Nc2ccccc2)cc1OC	-13	i	18µM*	-5	17%	i
CC(C)CSC1=NSC2=NC(=O)/C(=C\c3coc4ccccc4c3=O)C(=N)N12	10	i	-9%	13	21µM*	i
Cc1cc(NC(=O)C2CCCC2)n(-c2nc3ccccc3[nH]2)n1	u	i	u	34*	20%	i
COc1cc(C(=O)Nc2nc3c(s2)Cc2c(Br)ccc(OC)c2-3)cc(OC)c1OC	x	i	x	19	x	i
CC(Sc1nnc2ccccn12)C(=O)Nc1ccc(Cl)cn1 (centres undefined)	-2	i	-2%	-25	-10%	i
Cc1cc(C)c(NC(=O)/C=C\C(=O)O)c([N+](=O)[O-])c1	-16	i	0.16µM*	1	15%	i
CC1CCCCC1NS(=O)(=O)c1ccc(S(=O)(=O)NCc2ccncc2)cc1 (centres undefined)	-14	16µM*	0%	-13	21%	i
CC1CCN(S(=O)(=O)c2ccc3c(c2)c(=O)c(C(=O)N2CCCCC2)cn3C)CC1	7	i	-7%	35*	0%	i
Cc1ccc(C)c(OCCCCN2CCCCC2)c1	-67*	u	5%	-17	u	u
COc1ccccc1-c1nc(SCC(=O)NCc2ccc(C)cc2)c2c(=O)n(C)c(=O)n(C)c2n1	x	u	x	3	x	i
C1=Cc2ccccc2/C1=C\c1ccc2c(c1)OCO2	x	i	x	x	x	i
CS(=O)(=O)c1ccc(C(=O)OCC(=O)NC(=O)NC2CCCCC2)cc1[N+](=O)[O-]	x	i	x	x	x	u
COc1ccc(-c2oc(=O)c3cc(OC)c(OC)cc3c2C(F)(F)F)cc1	21	i	4%[9.22 µM]	62*	33%	i
CCCN(C)C[C@H]1OCc2cnnn2CCCC(=O)N([C@H](C)CO)C[C@@H]1C	30	i	x	8	x	i
Cc1ccc(N(CCC(=O)O)S(=O)(=O)c2ccccc2)cc1	-10	i	-2%	-7	3%	i
